This is an account of results in PubChem BioAssay (NCATS).

Each structure is given as a SMILES string. Values joined by “and” are separate entries in the source; they are usually repeats but may differ in a detail not shown here. Identical values can stand only once. Values without a mark were called inactive. Records with an inconclusive call do not appear. This is one part of the list. Active and inactive are the calls of the source. Unless noted, the call rests on the fitted dose curve; in most records, active means well fitted curve in the direction sought with a large enough effect; inconclusive means small, poorly fitted or top-dose-only effect, or another doubt; inactive means no such curve, though single readings can be large; an effect the other way counts as inactive or inconclusive.

In experiment [1] the test system is HIV-1 nucleocapsid protein NCp7 (binding to TG oligonucleotide). The experiment in a line: HIV Nucleocapsid (AID 346; call rule not given here;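 further: potency means the concentration at half of the fitted maximal effect; potency is for inhibitors that block NC binding and lower polarization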). Conditions: HIV-1 NC / fluorescein-TGTGTGTG probe, fluorescence polarization. In outline:
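NCp7 100 nM + fluorescein TG4xF 10 nM; Hepes pH 7.5/250mM NaCl/1uM ZnCl2/0.004% PEG 20000; 1 hr RT; FP, 45 s exposure; oligo-only wells as negative control.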

Experiment [2] in a line: qHTS Assay for Inhibitors of Fructose-1,6-bisphosphate Aldolase from Giardia Lamblia: Giardia lamblia growth inhibition (AID 2785). Further: on the % scale 0 is the no-effect control and ±100 the full control effect; nearly all actives have a fitted effect of over 70% in size. Put shortly:
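G. lamblia WB trophozoites (100 cells/well) were grown with compound at 37C for 48 h in modified TYI-S-33 medium, pH 7.0. Growth was measured by ATPlite luminescence after 20 min at room temperature.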

A short description of experiment [3]: qHTS Assay for Inhibitors of Fructose-1,6-bisphosphate Aldolase from Giardia Lamblia: Mammalian cellular toxicity (AID 2786).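 Further: compound exposure lasted 48 h before reading; on the % scale 0 is the no-effect control and ±100 the full control effect; nearly all actives have a fitted effect of over 60% in size.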 In outline: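 CHO cells seeded at 250 cells/well with pin-tool-added compound, incubated 48 h at 37 °C, 5% CO2. Viability read as ATP content by ATPlite luminescence after 20 min.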
Experiment [4] has as its target Fructose-bisphosphate aldolase (Giardia intestinalis (strain ATCC 50803 / WB clone C6)) (UniProt A8B2U2). In words: qHTS Assay for Inhibitors of Fructose-1,6-bisphosphate Aldolase from Giardia Lamblia: Primary screen confirmation (AID 2787).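 Further: aldolase product measured through coupled diaphorase step turning resazurin into fluorescent resorufin; series mostly up to about 58 µM; on the % scale 0 is the no-effect control and ±100 the full control effect; nearly all actives have a fitted effect of over 45% in size.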 Put shortly: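 FBPA (40 nM in enzyme reagent, with 30 uM ZnCl2) was preincubated 10 min at RT with compound up to 57.5 uM final. Substrate plus coupled detection system was then added, and fluorescence (525/598 nm) was read after 20 min at RT.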
Background: In qHTS, concentration-response curves come from the screen itself.

The target of experiment [5] is Fructose-bisphosphate aldolase A (Oryctolagus cuniculus) (UniProt P00883). The experiment in a line: qHTS Assay for Inhibitors of Fructose-1,6-bisphosphate Aldolase from Giardia Lamblia: Rabbit FBPA Selectivity (AID 2794). Further: on the % scale 0 is the no-effect control and ±100 the full control effect; nearly all actives have a fitted effect of over 60% in size. Put shortly: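 Each compound, dosed at up to 57.5 uM final, was first mixed with coupling enzyme reagent for 10 min. Aldolase substrate and the AmpLite Red coupling system then ran 20 min at RT before a single fluorescence read.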

The nature of experiment [6]: qHTS Assay for Inhibitors of Fructose-1,6-bisphosphate Aldolase from Giardia Lamblia: Coupling assay counterscreen confirmation (AID 2795). Further: on the % scale 0 is the no-effect control and ±100 the full control effect; nearly all actives have a fitted effect of over 55% in size. In outline: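 Primary-screen hits were tested against the coupling system alone (GAPDH-based, glyceraldehyde-3-phosphate), without aldolase. Compounds at up to 57.5 uM final were preincubated 10 min at RT with coupling enzymes, then substrate/detection mix (AmpLite Red) was added for 20 min at RT; fluorescence read at 525/598 nm.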

Experiment [7] addresses Ferritin light chain (Equus caballus) (UniProt P02791). In words: qHTS Validation Assay for Identification of Novel General Anesthetics (AID 2323). Further: series mostly up to about 77 µM; on the % scale 0 is the no-effect control and ±100 the full control effect. In outline:
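Apoferritin from horse spleen (10 uM) was mixed with 1-aminoanthracene at 50% saturation in PBS, then compounds were added. After 10 min at room temperature, fluorescence was read (ex 380 nm, em 535 nm) and normalized to free-probe and complex controls.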

Experiment [8] can be described thus: Validation screen for inhibitors of Lassa infection (AID 463096; calls by dose curve; further: on the % scale 0 is the no-effect control and ±100 the full control effect).
Experiment [9] has as its target Bile acid receptor (Homo sapiens) (UniProt Q96RI1). The experiment in a line: qHTS assay for small molecule agonists of farnesoid X receptor signaling (AID 588527; calls by dose curve;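 further: series mostly up to about 77 µM; 0% = vehicle basal and 100% = reference agonist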). The conditions noted are these: HEK293T FXR-UAS-bla, beta-lactamase ratio, 16 h; hits give high values. In outline: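 FXR-UAS-bla HEK293T, 10% dialyzed FBS; cpds up to 92 uM titration, 16 h 37 C; CCF4 dye 2 h RT; fluorescence. Normalized to chenodeoxycholic acid 100 uM (100%) and DMSO (0%); Hill fit gives EC50, efficacy.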

Experiment [10] is described as follows: Counterscreen for APE1 Inhibitors: Fluorescent Dye Displacement Assay (AID 2564).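 Further: loss of thiazole orange fluorescence as the dye is displaced from duplex DNA.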 Further: potency means the concentration at half of the fitted maximal effect.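 On activity change, negative = inhibition: 0% = ThO with dsDNA and no compound and -100% = ThO without dsDNA.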 Put shortly: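 Signal: ThO fluorescence (ex 480 nm/em 540 nm) on binding 50 nM dsDNA; displacement by test compound reduces it. Conditions: 250 nM dye, 50 mM Tris-HCl pH7.5, 2 mM MgCl2, 50mM NaCl, 0.01% Tween-20.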
For orientation: Counterscreens check selectivity or assay interference.

The target of experiment [11] is Endonuclease 4 (Escherichia coli (strain K12)) (UniProt P0A6C1). In words: Counterscreen for APE1 Inhibitors: qHTS Assay for Inhibitors of Endonuclease IV (AID 2565). Further: potency means the concentration at half of the fitted maximal effect.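 On activity change, negative = inhibition: plate controls were uninhibited enzyme wells for no effect and no enzyme buffer wells for full effect.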 Put shortly: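 Read-out: fluorescence rise (ex 525/em 598 nm) from incision of a TAMRA/BHQ-2 double-stranded THF abasic-site substrate (50 nM), measured kinetically; third-minus-first read difference gave reaction progress. Enzyme 2 nM.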

Experiment [12] has as its target DNA repair nuclease/redox regulator APEX1 (Homo sapiens) (UniProt P27695). In words: Confirmation qHTS Assay for Inhibitors of the Human Apurinic/apyrimidinic Endonuclease 1 (APE1) (AID 2572). Further: potency means the concentration at half of the fitted maximal effect; nearly all actives have a fitted effect of over 30% in size. The conditions noted are these: purified APE1, fluorogenic abasic-site DNA cleavage. Put shortly:
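APE1 preincubated 15 min RT with compound; 50 nM TAMRA/BHQ-2 THF-abasic duplex added; kinetic fluorescence, 3 reads at 60 s intervals, Ex 525/Em 598; progress = read 3 minus read 1.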

Fructose-bisphosphate aldolase A (Oryctolagus cuniculus), sequence (P00883 whole entry, looked up): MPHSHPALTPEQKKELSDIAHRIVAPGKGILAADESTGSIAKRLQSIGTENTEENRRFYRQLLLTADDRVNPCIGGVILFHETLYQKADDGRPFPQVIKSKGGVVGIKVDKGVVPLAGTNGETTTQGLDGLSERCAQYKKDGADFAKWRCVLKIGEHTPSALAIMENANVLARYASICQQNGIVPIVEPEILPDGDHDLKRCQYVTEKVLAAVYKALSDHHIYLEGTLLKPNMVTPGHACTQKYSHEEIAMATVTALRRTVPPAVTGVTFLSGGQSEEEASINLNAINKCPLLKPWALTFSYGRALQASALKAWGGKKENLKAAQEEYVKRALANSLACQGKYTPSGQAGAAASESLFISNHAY
DNA repair nuclease/redox regulator APEX1 (Homo sapiens), sequence (P27695 whole entry, looked up): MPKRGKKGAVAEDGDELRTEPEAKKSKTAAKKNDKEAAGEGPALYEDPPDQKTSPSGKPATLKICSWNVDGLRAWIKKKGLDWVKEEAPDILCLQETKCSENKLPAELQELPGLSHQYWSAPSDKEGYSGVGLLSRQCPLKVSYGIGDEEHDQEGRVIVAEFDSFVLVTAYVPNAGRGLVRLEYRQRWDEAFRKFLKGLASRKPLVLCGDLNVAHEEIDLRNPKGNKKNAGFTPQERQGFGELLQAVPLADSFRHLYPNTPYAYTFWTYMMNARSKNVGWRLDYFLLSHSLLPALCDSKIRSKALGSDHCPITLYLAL
Fructose-bisphosphate aldolase (Giardia intestinalis (strain ATCC 50803 / WB clone C6)), sequence (A8B2U2 whole entry, looked up): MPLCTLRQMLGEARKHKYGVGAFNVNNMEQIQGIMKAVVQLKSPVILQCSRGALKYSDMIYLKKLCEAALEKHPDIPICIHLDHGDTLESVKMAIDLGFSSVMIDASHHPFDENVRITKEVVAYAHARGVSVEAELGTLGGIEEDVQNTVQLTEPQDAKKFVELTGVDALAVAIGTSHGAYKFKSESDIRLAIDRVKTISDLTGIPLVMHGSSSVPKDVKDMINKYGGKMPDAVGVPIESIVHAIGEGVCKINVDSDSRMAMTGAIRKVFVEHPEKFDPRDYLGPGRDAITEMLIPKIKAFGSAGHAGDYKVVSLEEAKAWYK
Bile acid receptor (Homo sapiens), sequence (Q96RI1 whole entry, looked up): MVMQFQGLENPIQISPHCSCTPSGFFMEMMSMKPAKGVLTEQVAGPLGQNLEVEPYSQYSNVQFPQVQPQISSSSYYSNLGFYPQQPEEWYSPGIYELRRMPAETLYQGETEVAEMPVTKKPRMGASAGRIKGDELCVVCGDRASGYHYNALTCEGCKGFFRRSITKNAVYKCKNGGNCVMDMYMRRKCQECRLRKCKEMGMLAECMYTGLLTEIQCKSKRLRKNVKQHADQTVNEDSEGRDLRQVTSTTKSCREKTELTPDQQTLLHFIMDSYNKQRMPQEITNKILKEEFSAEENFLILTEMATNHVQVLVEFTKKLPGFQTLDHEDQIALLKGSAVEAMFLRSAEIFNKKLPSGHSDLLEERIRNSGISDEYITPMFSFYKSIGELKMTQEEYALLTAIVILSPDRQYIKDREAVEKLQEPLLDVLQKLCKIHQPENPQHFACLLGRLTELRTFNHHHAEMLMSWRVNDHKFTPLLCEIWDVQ
Ferritin light chain (Equus caballus), sequence (P02791 2-175 limits assumed): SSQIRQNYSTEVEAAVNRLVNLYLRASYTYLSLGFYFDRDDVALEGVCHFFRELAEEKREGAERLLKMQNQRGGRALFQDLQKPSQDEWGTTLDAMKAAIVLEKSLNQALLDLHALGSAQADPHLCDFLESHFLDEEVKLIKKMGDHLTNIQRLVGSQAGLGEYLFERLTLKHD

For the compound `FC(F)(F)c1cc(CN2CC[C@@]3(CCCNC3)C2)cc(C(F)(F)F)c1`, in experiment [1], the Potency is over 20 µM.

For the compound `CCCCC(=O)N/N=C/c1c(O)n(-c2ccccc2)c(=O)[nH]c1=O`, the compound was called inactive in [2], in experiment [3], in experiment [4], in experiment [5] and in [6].

Regarding `COc1ccc(CNCCc2c[nH]c3ccccc23)cc1OC`, the activity change, negative = inhibition in experiment [2] is 0.258% [at 10.4 µM]. Besides, the compound was classed as inactive in experiment [3], in experiment [4], in experiment [5] and in experiment [6].

In the case of `O=c1c(-c2cccc(Cl)c2)nc2cncnc2n1C1CC1`, in experiment [1], the Potency is over 20 µM.

For `COc1ccc(CNc2ccnc(-c3cccnc3)n2)c(OC)c1`, the Potency in experiment [1] was over 20 µM.

Turning to `COc1ccc(C(=O)N2CCC[C@@]3(CCN(Cc4ccncc4)C3)C2)cc1`, the Potency in experiment [1] is over 20 µM.

Turning to `COc1ccc(C(=O)N2CCC3(CC2)CCN(C(c2ccccc2)c2ccccc2)CC3)cc1`, the Potency in [1] was over 20 µM.

In the case of `c1cc(NC2CC2)nc(-c2ccoc2)n1`, the Potency in experiment [1] is over 20 µM.

Take `O=c1c(-c2ccccc2)nc2cnc(N3CCOCC3)nc2n1-c1ccccc1`: the Potency in [1] was over 20 µM.

With `CN1C2CCC1CC(NC(=O)c1nn(C)c3ccccc13)C2` (stereo not given), the outcome in experiment [7] and in [8] was inactive.

Regarding `CN1CSC(=S)N(C)C1`, the activation in [9] is 0.811% and -0.41%.

Consider `O=C(NC(=S)N1C[C@H]2C[C@H](C1)c1cccc(=O)n1C2)c1ccc(F)cc1`, for which the call in experiment [2], in [3], in [4], in experiment [5] and in experiment [6] was inactive.

On to `O=S(=O)(c1ccccc1)N1CCC2(CCCN(Cc3nccs3)C2)CC1`, for which the Potency in experiment [1] was over 20 µM.

Consider `Cc1c(C(=O)O)cccc1-n1c(C)cc(/C=C2\C(=O)NC(=O)N(c3ccc4c(c3)OCO4)C2=O)c1C`, for which the Potency entry in [10] and in experiment [11] was “inactive” each time. Further, the Potency in experiment [12] is 12.6 µM (active).

With `O=C(Nc1cccc(F)c1)N1CC[C@@]2(CCCN(C(=O)c3cc(C(F)(F)F)cc(C(F)(F)F)c3)C2)C1`, the Potency in experiment [1] is over 20 µM.

Take `COc1ccccc1-c1cc(NCc2cccnc2)ncn1`: the Potency in experiment [1] was over 20 µM.

`CS(=O)(=O)N1CCC2(CC1)CN(c1ccncc1)C2`: the Potency in experiment [1] is over 4 µM.

`CC(C)CN1CCCC2(CCN(C(=O)c3csnn3)CC2)C1`: the Potency in experiment [1] was over 20 µM.

Consider `COc1ccccc1CN1CCN(C(=O)Cc2ccccc2)CC1`, for which the result in experiment [2], in experiment [3], in experiment [4], in [5] and in experiment [6] was inactive.

Regarding `COCCn1c(=O)c(-c2cc(F)cc(F)c2)nc2cnc(N3CCNCC3)nc21`, the Potency in experiment [1] is over 20 µM.

In the case of `N#Cc1ccc(CN2CC3(CCN(C(=O)c4csnn4)CC3)C2)cc1`, the Potency in experiment [1] was over 20 µM.

For `O=C(O)c1cc[c]([Sb](=[O])([OH])[OH])cc1[N+](=O)[O-]`, the results for the Potency in [11] and in experiment [12] were 10 µM (active) and 0.0562 µM (active), respectively.

`O=C(OCC1O[C@@H](OC(=O)c2cc(O)c(O)c(O)c2)[C@@H](OC(=O)c2cc(O)c(O)c(O)c2)[C@@H](OC(=O)c2cc(O)c(O)c(O)c2)[C@@H]1OC(=O)c1cc(O)c(O)c(O)c1)c1cc(O)c(O)c(O)c1` (stereo not given in full): the Potency was 3.98 µM (active) in [10] and 0.0063 µM (active) in [12].

Consider `COc1cccc(-c2cncnc2NCc2cccnc2)c1`, for which the Potency in experiment [1] is over 20 µM.
